Assay results as given in PubChem BioAssay AID1963822 (ICCB-Longwood Screening Facility, Harvard Medical School, 2024).
Where “and” joins values, the source holds several entries; their conditions need not be identical. Equal entries are not always repeated. In all, about 55,000 compounds went through this assay and about 90 (0.2%) were called active. The rule behind the calls is not given here. The entries come from a sample that favours actives as a whole. A structure can be active in one record and inactive in another.

Assay: growth inhibitors of anaerobic choline-fed gram-negatives, minimal medium, absorbance (AID 1963822)
Conditions: Gram-negative bacterium anaerobic choline minimal medium
[1] = measured here: choline growth z-score, timepoint 1, stronger effect = lower value

Row | Compound | z-score (stronger effect = lower value) | z-score [1]
1 | CC(C)c1nnc(-c2cc3ccccc3n2CC(=O)N(C(C)C)C(C)C)o1 | -0.44 (inactive) | 0.05
2 | O=C(Nc1ccc(F)cc1)c1ccccn1 | -3.6 (inactive) | -3.98
3 | Cc1ccc(-c2cc(C(=O)N3CCN(C)CC3)no2)cc1C | -2.15 (inactive) | -1.67
4 | CN1CCN(S(=O)(=O)c2ccc3c(c2)C(C)(C)CN3CC(=O)N2CCCC2)CC1 | 1.07 (inactive) | 0.91
5 | CCC(=O)NCCc1nc2cc(NC(=O)C3CCCCC3)ccc2n1C | -0.79 (inactive) | -0.11
6 | CCN1CCN(C(=O)c2cc(C)n(CCN3CCCC3)c2C)CC1 | -1.12 (inactive) | -1.13
7 | COC(=O)CC1=CC(=O)N(CC(=O)Nc2ccc(C)cc2Br)c2ccccc2N1 | 0.27 (inactive) | 0.25
8 | CNC(=O)c1ccc(NC(=O)N2CCCCc3ccccc32)cc1 | 0.76 (inactive) | -0.19
9 | O=C(Cn1nc2n(CCc3ccccc3)c(=O)c3ccccc3n2c1=O)NCc1ccccc1Cl | 0.2 (inactive) | 0.39
10 | CCN1CCN(S(=O)(=O)c2ccc(C)cc2C)c2cccnc21 | -0.02 (inactive) | -0.19
11 | CC(C)n1cnc(S(=O)(=O)N2CCC(C(=O)N3CCCC3)CC2)c1 | 0.57 (inactive) | -0.23
12 | Cc1csc2ncc(C(=O)N3CCCCCC3)c(=O)n12 | -0.29 (inactive) | -0.07
13 | CS(=O)(=O)NC1CCN(C(=O)C2CCCC2)C1 (stereo not drawn) | 0.08 (inactive) | 0.92
14 | O=C(O)c1cc(N2CCN(c3ccc(Cl)cc3)CC2)ccc1NC(=O)C1CCC1 | 0.22 (inactive) | 0.14
15 | O=C(Nc1ccccc1F)C1CC(=O)N(CCc2c[nH]c3ccc(F)cc23)C1 (stereo not drawn) | -0.07 (inactive) | 0.17
16 | CCOC(=O)C1CCCN(C(=O)Cn2c(=O)c3ccccc3n3c(=S)sc(-c4ccccc4)c23)C1 (stereo not drawn) | 0.91 (inactive) | 0.36
17 | Cc1cc(C)nc(SCCn2c(N3CCC(C)CC3)nc3c2c(=O)[nH]c(=O)n3C)n1 | 0.25 (inactive) | 0.24
18 | Brc1ccc(-c2nn[nH]n2)cc1 | -1.32 (inactive) | -1.04
19 | COc1ccc(NC(=O)CSc2nc3ccccc3n2Cc2ncc(C)c(OC)c2C)cc1 | 0.8 (inactive) | 0.74
20 | CN(C)C(=O)CN1C(=O)COc2ccc(C(=O)NCc3ccc4c(c3)OCO4)cc21 | 0.4 (inactive) | 0.23
21 | COc1ccc(C2N=C(Nc3ccc(C(C)C)cc3)Nc3nc(C)cc(=O)n32)cc1OC (stereo not drawn) | 0.3 (inactive) | -0.84
22 | O=C(CC1CCCC1)N1CCN=C1N1CCCC1 | -1.26 (inactive) | -0.58
23 | Cc1ccc(-c2noc(CCn3nc(-c4ccc5c(c4)OCO5)ccc3=O)n2)cc1 | 1.77 (inactive) | 1.44
24 | O=C(NCCc1cscn1)[C@H]1CSCN1C(=O)c1ccccc1 | 0.46 (inactive) | 0.42
25 | CC(C)(C)c1ccc(S(=O)(=O)NCc2nc(N)n(S(=O)(=O)c3ccc(C(C)(C)C)cc3)n2)cc1 | -0.11 (inactive) | 0.06

Row | Compound | z-score (stronger effect = lower value) | z-score [1]
26 | O=C(CCc1nc(CSc2nnc(-c3ccccc3)o2)no1)Nc1ccc(F)c(Cl)c1 | -0.29 (inactive) | -0.24
27 | COc1ccc(-c2noc(-c3ccc[nH]c3=O)n2)cc1OC | 1.32 (inactive) | 1.18
28 | COc1cccc(-c2nn(Cc3ccc(C)cc3)c(=O)c3noc(C)c23)c1 | 1.18 (inactive) | -0.21
29 | O=C(CSc1ccccc1)N1CCN(Cc2cc(=O)n3nc(-c4ccccc4F)sc3n2)CC1 | 0.75 (inactive) | 0.13
30 | CCCCC/C=C\C/C=C\CCCCCCCCCC(=O)O | -3.44 (active) | -3.23
31 | CCOc1ccc(-c2cc(C(=O)Oc3ccc(OC)cc3)no2)cc1 | -0.02 (inactive) | 0.37
32 | O=C(NCc1ccc(Cl)cc1)c1ccc(-n2nnc3cccnc32)cc1 | 0.42 (inactive) | 0.46
33 | CCCN(CCC)CCNc1cc(C)nc2c(-c3ccccc3OC)c(C)nn12 | 1.1 (inactive) | -0.02
34 | CCOc1ccc(N(Cc2nc3nc(C)cc(C)n3n2)C(=O)CC(C)C)cc1 | -0.89 (inactive) | -1.11
35 | c1ccc(CCNc2c3c(nc4nncn24)CCC3)cc1 | 0.56 (inactive) | 0.78
36 | O=C(O)C1Nc2ccc(Cl)cc2C2C=CCC12 (stereo not drawn) | 1.42 (inactive) | 2.01
37 | O=C(CSCc1nc2cccnc2n1C1CCCCC1)NCc1cccc(F)c1 | 0.62 (inactive) | 1.42
38 | CCOc1ccc(S(=O)(=O)NC(C)C)cc1-c1nc(C)no1 | 0.37 (inactive) | -1.19
39 | O=C(NC1CCCCC1)c1ccc(Cl)c(-n2nnc3cccnc32)c1 | 0.14 (inactive) | 0.44
40 | CN1CCC[C@@H]1CCO[C@](C)(c1ccccc1)c1ccc(Cl)cc1 | -1.24 (inactive) and -1.63 (active) and 0.92 (inactive) | 0.36 and -2.85 and -1.59
41 | Cc1nc(Nc2ccccc2)nc2c1C(=O)CC(C)C2 (stereo not drawn) | 0.7 (inactive) | 0.46
42 | CN(C)CCCNC(=O)c1sc2ncccc2c1-n1cccc1 | -0.76 (inactive) | -0.95
43 | O=C(COc1ccccc1)Nc1noc(-c2ccc(Cl)cc2)n1 | -0.07 (inactive) | -0.68
44 | COCC(=O)Nc1ccc(-c2nc3ccccc3s2)cc1 | -0.9 (inactive) | -0.43
45 | Cc1ccc(C(C)C)c(OC(C)C(=O)Nc2onc3c2CCCC3)c1 (stereo not drawn) | -0.74 (inactive) | -0.51
46 | O=S(=O)(Nc1ccc(F)cc1)c1cc(-c2noc(C3CC3)n2)cs1 | 0.08 (inactive) | -0.4
47 | Cc1noc(-c2cccnc2N2CCN(C(c3ccccc3)c3ccccc3)CC2)n1 | 0.85 (inactive) | 0.28
48 | Cc1ccc(-n2nc(N3CCCN(C(=O)C4CCC4)CC3)ccc2=O)cc1C | -0.57 (inactive) | 1.18
49 | Cc1nn(-c2ccccc2)c2sc(C(=O)N3CCN(c4cccc(Cl)c4)CC3)cc12 | 0.97 (inactive) | 1.5
